“And” between values parts separate entries of the source, which are not always exact repeats. Equal entries are not always repeated. Hit rate of the full screen: of about 5,500 compounds, about 2,000 (36%) were called active. About 18% were inconclusive and are not listed. Cut-off read from the data, not from the text of the source: active = normalized growth mostly below about 0.91 (no sharp cut-off); inconclusive = no clear call, values can overlap the other calls; inactive = mostly above about 0.92. The list shows a part of the results.
Assay: chemical genetic growth profiling, strain panel (AID 1159580);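 note: tested at 20 µM; growth read once vehicle control cultures reached saturation at 30 °C; 1 = growth at the plate median or of vehicle wells; lower values mean less growth of the strain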
Details: S. cerevisiae deletion strains, growth OD

Measured: normalized growth

Oc1ccc(/C=C/c2cc(O)cc(O)c2)cc1
0.406 (active) and 1.01 (inactive): locus YJL095W, strain BCK1, stronger effect = lower value
active: locus YDL192W, strain arf1, stronger effect = lower value 0.865 | locus YDR101C, strain arx1, stronger effect = lower value 0.873 | locus YDR137W, strain rgp1, stronger effect = lower value 0.681 | locus YDR195W, strain ref2 1.18 [resistant] | locus YDR502C, strain sam2, stronger effect = lower value 0.895 | locus YGL078C, strain dbp3, stronger effect = lower value 0.895 | locus YGL086W, strain mad1, stronger effect = lower value 0.897
0.892 (active) and 0.981 (inactive): locus YHR030C, strain SLT2, stronger effect = lower value
inactive: locus YAL013W, strain DEP1, stronger effect = lower value 0.972 and 1.02 | locus YAL021C, strain ccr4, stronger effect = lower value 0.995 | locus YAL026C, strain drs2, stronger effect = lower value 0.978 | locus YAL030W, strain snc1, stronger effect = lower value 0.99 | locus YAL040C, strain CLN3, stronger effect = lower value 0.987 | locus YBL061C, strain skt5, stronger effect = lower value 0.992 | locus YBR009C, strain hhf1, stronger effect = lower value 0.968 | locus YBR021W, strain FUR4, stronger effect = lower value 0.961 | locus YBR023C, strain chs3, stronger effect = lower value 0.99 | locus YBR171W, strain sec66, stronger effect = lower value 1.01 | locus YBR229C, strain ROT2, stronger effect = lower value 1.02 | locus YBR231C, strain swc5, stronger effect = lower value 0.988 | locus YBR279W, strain paf1, stronger effect = lower value 0.988 | locus YCL011C, strain gbp2, stronger effect = lower value 0.996 | locus YCL016C, strain dcc1, stronger effect = lower value 0.99 | locus YCL029C, strain bik1, stronger effect = lower value 0.929 | locus YCL061C, strain MRC1 (second series), stronger effect = lower value 0.987 | locus YCL061C, strain MRC1, stronger effect = lower value 0.99 | locus YCL069W, strain vba3, stronger effect = lower value 1.01 | locus YCR088W, strain abp1, stronger effect = lower value 1 | locus YDL005C, strain med2, stronger effect = lower value 0.999 | locus YDL035C, strain GPR1, stronger effect = lower value 0.939 | locus YDL040C, strain nat1, stronger effect = lower value 0.982 | locus YDL074C, strain BRE1, stronger effect = lower value 0.867 | locus YDL101C, strain DUN1, stronger effect = lower value 0.999 | locus YDL134C, strain PPH21, stronger effect = lower value 0.982 | locus YDL185W, strain tfp1, stronger effect = lower value 0.939 | locus YDR001C, strain nth1, stronger effect = lower value 0.999 | locus YDR069C, strain doa4, stronger effect = lower value 0.988 | locus YDR150W, strain NUM1, stronger effect = lower value 0.985 | locus YDR159W, strain sac3, stronger effect = lower value 0.954 | locus YDR162C, strain NBP2, stronger effect = lower value 0.948 | locus YDR297W, strain sur2, stronger effect = lower value 0.977 | locus YDR318W, strain mcm21, stronger effect = lower value 0.983 | locus YDR334W, strain swr1, stronger effect = lower value 0.997 | locus YDR335W, strain msn5, stronger effect = lower value 1.01 | locus YDR363W, strain ESC2, stronger effect = lower value 1.01 | locus YDR388W, stronger effect = lower value 0.962 | locus YDR392W, strain spt3, stronger effect = lower value 0.842 | locus YEL003W, strain gim4, stronger effect = lower value 0.992 | locus YEL037C, strain rad23, stronger effect = lower value 1.01 | locus YEL061C, strain CIN8 (second series), stronger effect = lower value 1.01 | locus YEL061C, strain CIN8, stronger effect = lower value 0.986 | locus YER002W, strain NOP16, stronger effect = lower value 0.98 | locus YER015W, strain faa2, stronger effect = lower value 0.986 | locus YER016W, strain bim1, stronger effect = lower value 0.994 | locus YER110C, stronger effect = lower value 0.98 | locus YER111C, strain swi4, stronger effect = lower value 1.01 | locus YER155C, strain BEM2 (second series), stronger effect = lower value 0.986 | locus YER155C, strain BEM2, stronger effect = lower value 1.02 | locus YER167W, strain BCK2, stronger effect = lower value 1.01 | locus YFR010W, strain ubp6, stronger effect = lower value 0.984 | locus YGL167C, strain pmr1, stronger effect = lower value 0.978 | locus YGL173C, strain kem1, stronger effect = lower value 0.994 | locus YGL227W, strain vid30, stronger effect = lower value 0.991 | locus YGL240W, strain doc1, stronger effect = lower value 1 | locus YGL248W, strain PDE1, stronger effect = lower value 0.965 | locus YGL253W, strain hxk2, stronger effect = lower value 0.968 | locus YGR078C, strain PAC10, stronger effect = lower value 0.959 | locus YGR135W, strain pre9, stronger effect = lower value 0.936 | locus YGR252W, strain gcn5, stronger effect = lower value 0.853 | locus YHR013C, strain ard1, stronger effect = lower value 1.04 | locus YHR027C, strain rpn1, stronger effect = lower value 0.989 | locus YHR079C, strain IRE1 (second series), stronger effect = lower value 0.981 | locus YHR079C, strain IRE1, stronger effect = lower value 0.978 | locus YHR094C, strain hxt1, stronger effect = lower value 0.981 | locus YHR129C, strain ARP1, stronger effect = lower value 0.972 | locus YHR142W, strain chs7, stronger effect = lower value 0.987 | locus YHR200W, strain rpn10, stronger effect = lower value 0.93 | locus YIL066C, strain RNR3, stronger effect = lower value 0.987 | locus YIL073C, strain SPO22, stronger effect = lower value 0.896 | locus YIL125W, strain kgd1, stronger effect = lower value 0.952 | locus YIR030C, strain dcg1, stronger effect = lower value 0.964 | locus YJL092W, strain hpr5, stronger effect = lower value 0.995 | locus YJL095W, strain BCK1 (second series), stronger effect = lower value 0.987 | locus YJL115W, strain asf1, stronger effect = lower value 1 | locus YJL129C, strain trk1, stronger effect = lower value 0.903 | locus YJL134W, strain LCB3, stronger effect = lower value 1.01 | locus YJL154C, strain vps35, stronger effect = lower value 1 | locus YJL164C, strain tpk1, stronger effect = lower value 1.01 | locus YJL166W, strain qcr8, stronger effect = lower value 0.998 | locus YJL168C, strain set2, stronger effect = lower value 0.973 | locus YJL187C, strain SWE1 (second series), stronger effect = lower value 0.934 | locus YJL187C, strain SWE1, stronger effect = lower value 0.986
